The panel holds about 83,000 compounds, 20% with a hit somewhere; the sample as a whole holds those more often.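 In brief: 96-well plates, 48 h treatment, single concentration, percent growth endpoint.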 Activity calls are given as the source filed them.

The assay deals with SK-OV-3 ovarian. Put plainly: NCI-60 one-dose screen, 48 h (100 = growth as untreated, 0 = no growth, -100 = all killed). The note with it: 10 µM unless noted. As to the method:
Growth inhibition of the SK-OV-3 human tumor cell line is measured as a screen for anti-cancer activity. Cells are grown in 96 well plates and exposed to the test compound for 48 hours. Compounds are tested at a single concentration, which is 10^-5 M for most compounds. The reported endpoint is percent growth (GI% or GIPRCNT), where numbers from 0 - 100% represent growth inhibition, and numbers from -100% - 0 represent cell death. For example, a value of 40 represents 60% growth inhibition. A value of 0 means no net growth occurred over the course of the experiment. A value of -40 indicates 40% of cells at the beginning of the experiment died by the end of the experiment. A value of -100 means all cells are dead at the end of the experiment.
NCI-60 Human Tumor Cell Lines Screen was performed using the standard one-dose NCI protocol, which is described in more detail at https://dtp.cancer.gov/discovery_development/nci-60/default.htm.
Compounds with GIPRCNT values below 10 were considered active. Activity score was based on GIPRCNT using the following formula: […]
Score is 0 for GIPRCNT values of 100 or above, 50 for GIPRCNT values of 0, and 100 for GIPRCNT values of -100.
Take `COc1cc(OC)cc(C(=O)Nc2cnc(Nc3ccc(N4CCOCC4)nc3)nc2Oc2ccc(C(F)(F)F)cc2)c1`: the growth is 111% (inactive).
For `C#CCOc1cc(/C=N/Nc2nc(-c3ccc(OC)cc3)cs2)ccc1O`, the growth is 99.4% (inactive).
As for `CN(C)c1ccc(/C=C/C2=[N+](C)c3ccccc3C2(C)C)cc1`, the growth was 4.03% (active).
As to `CCCCCCCCNC(=O)[C@@H](N)CSCOC(C)=O`, the growth was 95.3% (inactive).
Next, `C=CCNc1nc(O)c(/C=C2\C=Nc3ncccc32)s1`: -7% (active).
`C=C1C(=O)O[C@H]2[C@H]1CC/C(COC(=O)NCc1ccc(Cn3c(=O)sn(CCCC)c3=O)cc1)=C\CC[C@@]1(C)O[C@@H]21`: the growth was 107% (inactive).
Consider `Cc1c(Cl)cccc1NC(=O)c1sc2nc3c(cc2c1N)CCCC3`, for which the growth is 27.7% (inactive).
`CCOC(=O)C1=C(C)N(C)C(=O)N(C)C1c1ccccc1` (stereo not given): the growth was 93.9% (inactive).
Next, `Cc1ccc(C(=O)Nc2ccc(CN3CCN(C)CC3)c(C(F)(F)F)c2)cc1C#Cc1cnc(N)c2ccccc12`: -1.39% (active); `COc1cc(/C=C2\C(=O)N(CCOc3cc(O)c4c(=O)cc(-c5ccccc5)oc4c3)c3ccccc32)cc(OC)c1O`: 92.2% (inactive); `COc1ccc(C2=NN(C=O)C(c3ccc(Oc4nc5c(c(=O)n(C)c(=O)n5C)n4C)c(OC)c3)C2)cc1` (stereo not given): 114% (inactive).
Turning to `O=C(Oc1ccccc1)c1cc(O)c(O)c(O)c1`, the growth is 77.3% (inactive).
In the case of `Cc1c(C(=O)C(SC(=S)N2CCOCC2)SC(=S)N2CCOCC2)nnn1-c1ccc([N+](=O)[O-])cc1`, the growth was 93.3% (inactive).
The figure for `[2H]C([2H])([2H])Oc1c(F)cccc1/C=C/C(=O)/C=C(O)/C=C/c1cccc(F)c1OC([2H])([2H])[2H]` is 117% (inactive); for `O=C1c2ccccc2-c2c1c1ccncc1c(=O)n2CCCn1ccnc1` it is 73.6% (inactive).
As to `C=CC(=O)NCc1cccc(Nc2ncc(Br)c(NCCCNC(=O)C3CCC3)n2)c1`, the growth was -42% (active).
As for `COc1cc2cc(Oc3ccc(NC(=O)Nc4ccc(F)c(C(F)(F)F)c4)cc3)c(C)nc2cc1OCCN1CCCCC1`, the growth is 115% (inactive).
As to `CCOC(=O)/C(=C\c1ccccc1Cl)P(=O)(OCC)OCC`, the growth was 95.7% (inactive).
The figure for `C#C[C@]1(O)CC[C@H]2[C@@H]3CC=C4c5sc(-c6ccccc6)nc5CC[C@]4(C)[C@H]3CC[C@@]21C` is 111% (inactive); for `CN(C)C(=O)OCc1ccc2c(Cl)cc(Cl)c(O)c2n1` it is 50.1% (inactive); for `O=C(Nc1ncc(Cc2ccc(Cl)cc2)s1)c1ccc2c(c1)OCCO2` it is 33.4% (inactive).
In the case of `COc1cc(/C=N/NC(=O)c2ccc3nc(-c4ccc(Cl)cc4)[nH]c3c2)cc(OC)c1OC`, the growth is 87.8% (inactive).
Regarding `CC(C)=CC(=O)C1C(=O)c2ccccc2C1=O`, the growth is 90.4% (inactive).
In the case of `COc1ccc(NC(=O)c2sc3nc(C)c(C(=O)c4ccccc4)cc3c2N)cc1`, the growth is 92.6% (inactive).
As to `CNC(=O)c1cc(Oc2cccc3nc(NC(=O)Nc4ccc(F)cc4F)ccc23)ccn1`, the growth was 35.3% (inactive).
Regarding `Clc1ccc2c(NCCCn3cnc4c(N5CCCC5)nc(Cl)nc43)ccnc2c1`, the growth is 88.2% (inactive).
Consider `COc1cc(/C=C/C(=O)c2ccc(-n3cc(CN4CCN(c5cc6c(cc5F)c(=O)c(C(=O)O)cn6C5CC5)CC4)nn3)cc2)cc(OC)c1OC`, for which the growth is 79% (inactive).
With `O=C(NC1CCCCCC1)c1ccc2c(=O)n3c(nc2c1)CCCCC3`, the growth was 108% (inactive).
For `N#Cc1nn(-c2ccccn2)c(N)c1C#N`, the growth was 91.5% (inactive).
As to `COc1ccc2c(O)cc3c(c2c1)[C@H](CCl)CN3C(=O)c1cc2cc(NC(=O)CCN3CCOCC3)ccc2[se]1`, the growth was -42% (active).
With `Cn1ccnc1C(=O)/C=C/c1ccc(CC(=O)Nc2cc(F)c(F)c(F)c2)cc1`, the growth was 85.2% (inactive).
In the case of `COc1cccc(-c2nn(-c3ccccc3)cc2-c2ccnc(-c3cccnc3)c2)c1`, the growth was 104% (inactive).
`CCOC(=O)C1=C(c2ccccc2)N=C2N(c3ccccc3)N=C(C(C)=O)N2C1c1ccc(Br)cc1` (stereo not given): the growth was 112% (inactive).
With `C=CN(C(=O)N1CCN(c2cc3c(cc2F)c(=O)c(C(=O)O)cn3C2CC2)CC1)c1nc(-c2ccc(C)cc2)cs1`, the growth is -5.97% (active).
Turning to `CN1CCN(Cn2nc(-c3cc(Cl)cc(Cl)c3Cl)oc2=S)CC1`, the growth was 100% (inactive).
Consider `Cn1ccnc1C(=O)/C=C/c1ccc(C(=O)Nc2ccccc2F)cc1`, for which the growth was 51.9% (inactive).
On to `c1ccc(Cn2cc3c(c2)-c2nc(Nc4ccccc4)ncc2CC3)cc1`, for which the growth is 63.1% [100 µM] (inactive).
`O=C(Nc1ncc(Cc2ccccc2)s1)c1ccc2c(c1)OCCO2`: the growth was 25% (inactive).
Turning to `Cc1cc(=O)oc2cc(Oc3nc(-c4ccccc4)cn4c(-c5ccccc5)cnc34)ccc12`, the growth was 63.1% (inactive).
As for `COc1cc(C(=O)/C=C/c2c(-c3cccs3)nc3sc(C)cn23)cc(OC)c1OC`, the growth is 12.4% (inactive).

Source of the values: PubChem BioAssay (NCI).
